PMC11006913
Substitutions are numbered along the chain they refer to.

Legend:
Assay in all cases: PBM; 200 nM protein, PBS
Conditions in all cases: dsDNA, one strand shown
HOXB4 [1] = target: HOXB4 (Homo sapiens, UniProt P17483 148-234)
VENTX [2] = target: T1, VENTX (Homo sapiens, UniProt O95231 78-163, R121Q)
T1 sequence: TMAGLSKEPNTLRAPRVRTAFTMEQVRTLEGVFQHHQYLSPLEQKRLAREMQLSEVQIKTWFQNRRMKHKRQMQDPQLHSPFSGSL

ALX4 = ALX4 (Homo sapiens, UniProt Q9H161 200-286)
PAX4 [3] = target: T2, PAX4 (Homo sapiens, UniProt O43316 9-242, R200K)
T2 sequence: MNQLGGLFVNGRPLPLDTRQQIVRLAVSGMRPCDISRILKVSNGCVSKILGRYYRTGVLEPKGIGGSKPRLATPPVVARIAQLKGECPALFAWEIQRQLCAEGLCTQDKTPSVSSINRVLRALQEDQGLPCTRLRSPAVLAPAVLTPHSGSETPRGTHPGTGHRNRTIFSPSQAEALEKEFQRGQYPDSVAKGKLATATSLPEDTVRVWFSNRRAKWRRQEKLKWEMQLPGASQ

PRRX1 [4] = target: PRRX1 (Homo sapiens, UniProt P54821 80-166, F113S)
Sequence of PRRX1 (Homo sapiens, UniProt P54821 80-166, F113S) (P54821 80-166 F113S): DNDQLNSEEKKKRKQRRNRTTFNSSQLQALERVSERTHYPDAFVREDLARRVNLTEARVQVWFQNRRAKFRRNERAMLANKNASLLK

VENTX [5] = target: T3, VENTX (Homo sapiens, UniProt O95231 78-163, Y115F)
T3 sequence: T1 sequence with Y38F, Q44R

HOXB6 = HOXB6 (Homo sapiens, UniProt P17509 132-218, K202E)
Sequence of HOXB6 (P17509 132-218 K202E): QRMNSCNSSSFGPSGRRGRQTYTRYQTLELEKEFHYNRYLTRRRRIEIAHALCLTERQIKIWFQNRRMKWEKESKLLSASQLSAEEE

HOXA2 [6] = target: HOXA2 (Homo sapiens, UniProt O43364 129-215, R185T)
Sequence of HOXA2 (Homo sapiens, UniProt O43364 129-215, R185T) (O43364 129-215 R185T): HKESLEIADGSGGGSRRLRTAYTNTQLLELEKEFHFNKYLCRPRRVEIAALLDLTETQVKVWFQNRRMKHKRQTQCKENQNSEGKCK

HOXA4 [7] = target: HOXA4 (Homo sapiens, UniProt Q00056 201-287, R217L)
Sequence of HOXA4 (Homo sapiens, UniProt Q00056 201-287, R217L) (Q00056 201-287 R217L): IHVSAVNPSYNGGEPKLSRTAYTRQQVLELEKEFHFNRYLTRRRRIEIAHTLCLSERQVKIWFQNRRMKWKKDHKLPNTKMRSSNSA

HOXB4 [8] = target: HOXB4 (Homo sapiens, UniProt P17483 148-234, V174I)
Sequence of HOXB4 (Homo sapiens, UniProt P17483 148-234, V174I) (P17483 148-234 V174I): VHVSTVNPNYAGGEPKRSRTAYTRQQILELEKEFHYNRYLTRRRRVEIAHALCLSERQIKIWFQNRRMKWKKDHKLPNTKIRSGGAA

PAX4 [9] = target: T4, PAX4 (Homo sapiens, UniProt O43316 9-242, R200Q)
T4 sequence: T2 sequence with K192Q

HOXA2 [10] = target: HOXA2 (Homo sapiens, UniProt O43364 129-215, R185K)
Sequence of HOXA2 (Homo sapiens, UniProt O43364 129-215, R185K) (O43364 129-215 R185K): as the sequence (O43364 129-215 R185T) above, with T57K counted along it

PAX4 [11] = target: T5, PAX4 (Homo sapiens, UniProt O43316 9-242, F177V)
T5 sequence: T2 sequence with F169V, K192R

MSX2 [12] = target: MSX2 (Homo sapiens, UniProt P35548 130-214)
Sequence of MSX2 (Homo sapiens, UniProt P35548 130-214) (P35548 130-214): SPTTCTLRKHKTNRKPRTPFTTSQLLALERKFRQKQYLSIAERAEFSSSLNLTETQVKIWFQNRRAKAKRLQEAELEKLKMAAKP

PAX4 [13] = target: T6, PAX4 (Homo sapiens, UniProt O43316 9-242, F177Y)
T6 sequence: T2 sequence with F169Y, K192R

MSX2 [14] = target: MSX2 (Homo sapiens, UniProt P35548 130-214, F161Y)
Sequence of MSX2 (Homo sapiens, UniProt P35548 130-214, F161Y) (P35548 130-214 F161Y): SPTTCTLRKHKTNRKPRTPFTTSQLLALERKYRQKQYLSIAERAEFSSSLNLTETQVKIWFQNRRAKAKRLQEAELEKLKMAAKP

VAX1 [15] = target: VAX1 (Homo sapiens, UniProt Q5SQQ9 86-172, T142I)
Sequence of VAX1 (Homo sapiens, UniProt Q5SQQ9 86-172, T142I) (Q5SQQ9 86-172 T142I): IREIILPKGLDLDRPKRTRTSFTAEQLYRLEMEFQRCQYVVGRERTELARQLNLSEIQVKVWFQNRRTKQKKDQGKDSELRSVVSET

HOXA4 [16] = target: HOXA4 (Homo sapiens, UniProt Q00056 201-287, W262F)
Sequence of HOXA4 (Homo sapiens, UniProt Q00056 201-287, W262F) (Q00056 201-287 W262F): as the sequence (Q00056 201-287 R217L) above, with L17R, W62F counted along it

PRRX1 [17] = target: PRRX1 (Homo sapiens, UniProt P54821 80-166)
Sequence of PRRX1 (Homo sapiens, UniProt P54821 80-166) (P54821 80-166): as the sequence (P54821 80-166 F113S) above, with S34F counted along it

VAX1 [18] = target: VAX1 (Homo sapiens, UniProt Q5SQQ9 86-172, K157R)
Sequence of VAX1 (Homo sapiens, UniProt Q5SQQ9 86-172, K157R) (Q5SQQ9 86-172 K157R): as the sequence (Q5SQQ9 86-172 T142I) above, with I57T, K72R counted along it

Sequence of ALX4 (Q9H161 200-286): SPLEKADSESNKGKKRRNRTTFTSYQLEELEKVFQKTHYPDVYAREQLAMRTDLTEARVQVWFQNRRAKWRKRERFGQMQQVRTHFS
Sequence of HOXB4 (Homo sapiens, UniProt P17483 148-234) (P17483 148-234): as the sequence (P17483 148-234 V174I) above, with I27V counted along it

| Sequence | binding signal (HOXB4 [1]) | binding signal (VENTX [2]) | binding signal (ALX4) | binding signal (PAX4 [3]) | binding signal (PRRX1 [4]) | binding signal (VENTX [5]) | binding signal (HOXB6) | binding signal (HOXA2 [6]) | binding signal (HOXA4 [7]) | binding signal (HOXB4 [8]) | binding signal (PAX4 [9]) | binding signal (HOXA2 [10]) | binding signal (PAX4 [11]) | binding signal (MSX2 [12]) | binding signal (PAX4 [13]) | binding signal (MSX2 [14]) | binding signal (VAX1 [15]) | binding signal (HOXA4 [16]) | binding signal (PRRX1 [17]) | binding signal (VAX1 [18]) |
| --- | --- | --- | --- | --- | --- | --- | --- | --- | --- | --- | --- | --- | --- | --- | --- | --- | --- | --- | --- | --- |
| GTTAATTA | 13.5 upbm affinity estimate (log intensity, higher = more binding, comparable within an allelic series) | 12.5 upbm affinity estimate (log intensity, higher = more binding, comparable within an allelic series) | 14.5 upbm affinity estimate (log intensity, higher = more binding, comparable within an allelic series) | 12.1 upbm affinity estimate (log intensity, higher = more binding, comparable within an allelic series) | 12 upbm affinity estimate (log intensity, higher = more binding, comparable within an allelic series) | 12.3 upbm affinity estimate (log intensity, higher = more binding, comparable within an allelic series) | 10.2 upbm affinity estimate (log intensity, higher = more binding, comparable within an allelic series) | 13.9 upbm affinity estimate (log intensity, higher = more binding, comparable within an allelic series) | 13.2 upbm affinity estimate (log intensity, higher = more binding, comparable within an allelic series) | 14.3 upbm affinity estimate (log intensity, higher = more binding, comparable within an allelic series) | 12.5 upbm affinity estimate (log intensity, higher = more binding, comparable within an allelic series) | 13.8 upbm affinity estimate (log intensity, higher = more binding, comparable within an allelic series) | 10.9 upbm affinity estimate (log intensity, higher = more binding, comparable within an allelic series) | 14 upbm affinity estimate (log intensity, higher = more binding, comparable within an allelic series) | 11.4 upbm affinity estimate (log intensity, higher = more binding, comparable within an allelic series) | 13.6 upbm affinity estimate (log intensity, higher = more binding, comparable within an allelic series) | 13.9 upbm affinity estimate (log intensity, higher = more binding, comparable within an allelic series) | 13 upbm affinity estimate (log intensity, higher = more binding, comparable within an allelic series) | 13.6 upbm affinity estimate (log intensity, higher = more binding, comparable within an allelic series) | 13.9 upbm affinity estimate (log intensity, higher = more binding, comparable within an allelic series) |
| GCAATTAA | 13.2 upbm affinity estimate (log intensity, higher = more binding, comparable within an allelic series) | 12.2 upbm affinity estimate (log intensity, higher = more binding, comparable within an allelic series) | 13.8 upbm affinity estimate (log intensity, higher = more binding, comparable within an allelic series) |  | 11.1 upbm affinity estimate (log intensity, higher = more binding, comparable within an allelic series) | 11.9 upbm affinity estimate (log intensity, higher = more binding, comparable within an allelic series) | 10.1 upbm affinity estimate (log intensity, higher = more binding, comparable within an allelic series) | 13.2 upbm affinity estimate (log intensity, higher = more binding, comparable within an allelic series) | 12.4 upbm affinity estimate (log intensity, higher = more binding, comparable within an allelic series) | 13.9 upbm affinity estimate (log intensity, higher = more binding, comparable within an allelic series) | 12 upbm affinity estimate (log intensity, higher = more binding, comparable within an allelic series) | 13.4 upbm affinity estimate (log intensity, higher = more binding, comparable within an allelic series) |  | 14.1 upbm affinity estimate (log intensity, higher = more binding, comparable within an allelic series) |  | 13.7 upbm affinity estimate (log intensity, higher = more binding, comparable within an allelic series) | 13.2 upbm affinity estimate (log intensity, higher = more binding, comparable within an allelic series) | 11.8 upbm affinity estimate (log intensity, higher = more binding, comparable within an allelic series) | 13.2 upbm affinity estimate (log intensity, higher = more binding, comparable within an allelic series) | 12.9 upbm affinity estimate (log intensity, higher = more binding, comparable within an allelic series) |
| CTAATTAA | 13.3 upbm affinity estimate (log intensity, higher = more binding, comparable within an allelic series) | 12.7 upbm affinity estimate (log intensity, higher = more binding, comparable within an allelic series) | 14.4 upbm affinity estimate (log intensity, higher = more binding, comparable within an allelic series) | 12.3 upbm affinity estimate (log intensity, higher = more binding, comparable within an allelic series) | 12.1 upbm affinity estimate (log intensity, higher = more binding, comparable within an allelic series) | 12.4 upbm affinity estimate (log intensity, higher = more binding, comparable within an allelic series) | 10.1 upbm affinity estimate (log intensity, higher = more binding, comparable within an allelic series) | 13.8 upbm affinity estimate (log intensity, higher = more binding, comparable within an allelic series) | 12.9 upbm affinity estimate (log intensity, higher = more binding, comparable within an allelic series) | 13.9 upbm affinity estimate (log intensity, higher = more binding, comparable within an allelic series) | 12.9 upbm affinity estimate (log intensity, higher = more binding, comparable within an allelic series) | 13.8 upbm affinity estimate (log intensity, higher = more binding, comparable within an allelic series) | 11.2 upbm affinity estimate (log intensity, higher = more binding, comparable within an allelic series) | 14.1 upbm affinity estimate (log intensity, higher = more binding, comparable within an allelic series) | 11.7 upbm affinity estimate (log intensity, higher = more binding, comparable within an allelic series) | 13.7 upbm affinity estimate (log intensity, higher = more binding, comparable within an allelic series) | 13.8 upbm affinity estimate (log intensity, higher = more binding, comparable within an allelic series) | 12.7 upbm affinity estimate (log intensity, higher = more binding, comparable within an allelic series) | 13.7 upbm affinity estimate (log intensity, higher = more binding, comparable within an allelic series) | 13.8 upbm affinity estimate (log intensity, higher = more binding, comparable within an allelic series) |
| AGTAATTA | 13.6 upbm affinity estimate (log intensity, higher = more binding, comparable within an allelic series) | 12.5 upbm affinity estimate (log intensity, higher = more binding, comparable within an allelic series) | 14.3 upbm affinity estimate (log intensity, higher = more binding, comparable within an allelic series) | 11.9 upbm affinity estimate (log intensity, higher = more binding, comparable within an allelic series) | 11.7 upbm affinity estimate (log intensity, higher = more binding, comparable within an allelic series) | 12.6 upbm affinity estimate (log intensity, higher = more binding, comparable within an allelic series) | 10.3 upbm affinity estimate (log intensity, higher = more binding, comparable within an allelic series) | 13.9 upbm affinity estimate (log intensity, higher = more binding, comparable within an allelic series) | 13.1 upbm affinity estimate (log intensity, higher = more binding, comparable within an allelic series) | 14.4 upbm affinity estimate (log intensity, higher = more binding, comparable within an allelic series) | 12.3 upbm affinity estimate (log intensity, higher = more binding, comparable within an allelic series) | 14 upbm affinity estimate (log intensity, higher = more binding, comparable within an allelic series) | 10.7 upbm affinity estimate (log intensity, higher = more binding, comparable within an allelic series) | 14.2 upbm affinity estimate (log intensity, higher = more binding, comparable within an allelic series) | 11.1 upbm affinity estimate (log intensity, higher = more binding, comparable within an allelic series) | 13.9 upbm affinity estimate (log intensity, higher = more binding, comparable within an allelic series) | 13.9 upbm affinity estimate (log intensity, higher = more binding, comparable within an allelic series) | 12.6 upbm affinity estimate (log intensity, higher = more binding, comparable within an allelic series) | 13.6 upbm affinity estimate (log intensity, higher = more binding, comparable within an allelic series) | 13.9 upbm affinity estimate (log intensity, higher = more binding, comparable within an allelic series) |
